Hits are enriched below; roughly 3% of the tested compounds scored in any of these assays.
Mot1-301 SUMO – inhibitors of SUMOylation pathway: yeast Mot1-301 growth rescue. S. cerevisiae Mot1-301 growth rescue, ATP luminescence, 38.5C; percent above DMSO median, 100 means doubled. growth rescue, % at 18.8 µM. 320,000 compounds, 1% hits. AID 2716;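 active means every valid replicate shows activation above 250% relative to neutral control wells; inactive means the rest, any valid replicate at or below 250%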
CHT PAM – allosteric activators of human choline transporter CHT; Q9GZV3; CHT-expressing cells, membrane potential dye, choline EC20; stronger effect = higher value; LV-AA mutant CHT in HEK293 cells; B-score at 10 µM; 310,000 compounds, 0.49% hits;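 active means initial fluorescence not abnormally high and integrated response B-score, plate-corrected, over 3 SD above library mean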
Target sequence (Q9GZV3 whole entry, looked up): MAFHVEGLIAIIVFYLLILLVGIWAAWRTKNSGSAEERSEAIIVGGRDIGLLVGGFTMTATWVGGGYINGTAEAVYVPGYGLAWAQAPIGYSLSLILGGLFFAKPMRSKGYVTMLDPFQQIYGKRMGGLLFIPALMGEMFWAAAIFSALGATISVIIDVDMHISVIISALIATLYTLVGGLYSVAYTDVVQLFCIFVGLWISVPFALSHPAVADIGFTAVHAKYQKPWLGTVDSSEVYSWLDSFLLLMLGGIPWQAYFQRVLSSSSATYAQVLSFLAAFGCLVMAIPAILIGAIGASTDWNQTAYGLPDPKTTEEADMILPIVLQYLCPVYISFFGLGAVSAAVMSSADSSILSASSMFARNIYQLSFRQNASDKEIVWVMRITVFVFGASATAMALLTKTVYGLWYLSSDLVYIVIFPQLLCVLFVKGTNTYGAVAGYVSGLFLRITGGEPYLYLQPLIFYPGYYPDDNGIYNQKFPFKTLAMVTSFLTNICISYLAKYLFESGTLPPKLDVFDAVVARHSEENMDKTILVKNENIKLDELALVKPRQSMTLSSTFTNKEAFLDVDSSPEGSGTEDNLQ
NALP1 inh – NALP1 inhibition | S. cerevisiae NALP1/ASC/caspase-1 growth, X-gal OD620, 72 h | inhibition, % at 10 µM | 280,000 compounds, 0.61% hits; in the data active means inhibition mostly above about 24%, no sharp cut-off; inactive means mostly below about 32%
CHT inh – inhibits the human high affinity choline transporter | Q9GZV3 | CHT-expressing cells, membrane potential dye, choline response; stronger effect = lower value | B-score at 10 µM | 310,000 compounds, 0.86% hits | AID 488975;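 active means B-score over 3 SD under the library average, and starting fluorescence ratio not unusually high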;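 further: choline stimulus applied at its EC90 after an EC20 pre-addition; B-score computed on integrated fluorescence ratio after choline addition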
NALP3 yeast inh – inhibitors of NALP3 inflammasome in yeast. 330,000 compounds, 0.39% hits. Yeast reconstituted NLRP3/ASC/caspase-1, beta-gal luminescence, 24 h. inhibition, % at 10 µM;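 active means inhibition of 50% or more; inactive means inhibition below 50%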
A1 inh – inhibitors of the anti-apoptotic protein A1, read as caspase activation; MEF A1-2A-BIM cells, Caspase-Glo 3/7 luminescence, 3 h; percent of clofoctol response, vehicle zero; AID 2462; 330,000 compounds, 0.066% hits; caspase activation, % (concentration not given with the values);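 active means over half of replicate activation scores above 10%, or exactly half above 10 with the replicate mean above 10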
A number is an active result; n = inactive; x = no result shown.

SMILES | Mot1-301 SUMO | CHT PAM | NALP1 inh | CHT inh | NALP3 yeast inh | A1 inh
Cc1ccc(C(=O)O)cc1N1C(=O)c2cccc3c([N+](=O)[O-])ccc(c23)C1=O | n | n | n | -5 | n | n
CC(=O)Nc1ccc(SCC(=O)c2cc(C)n(-c3ccccc3)c2C)cc1 | n | n | n | n | n | n
CCc1ccc(NC(=O)CSc2nc3ccccc3nc2N2CCCC2)cc1 | n | n | n | n | n | n
CCn1c(SCC(N)=O)nc2sc3c(c2c1=O)CCN(C)C3 | n | 7.9 | n | n | n | n
Cc1ccccc1NC1(C#N)C(=O)Nc2ccccc21 (centres undefined) | 348 | n | n | n | n | n
O=C(NC1CCCCC1)N1CCN(C(c2ccccc2)c2ccccc2)CC1 | n | n | 41 | n | n | n
CCOc1ccc(CSC(=N)N)cc1 | n | n | n | n | n | n
Cc1ccc(OCc2nnc(-c3ccc(Cl)cc3)o2)cc1 | n | n | x | n | n | n
CCc1ccc(NC(=O)c2cc(Br)ccc2Br)cc1 | n | n | 42 | n | n | n
Cc1nc(SCc2nc3ccc(C(=O)c4ccccc4)cc3[nH]2)c2oc3ccccc3c2n1 | n | x | x | x | n | n
COCCCNC(=O)c1ccc2nc(Cc3ccc(OC)cc3)oc2c1 | n | n | 25 | n | n | n
Cc1cccc(NC(=O)/C(C#N)=C/c2cccc([N+](=O)[O-])c2)n1 | 483.2 | n | n | n | n | n
O=C(CC1C(=O)NCCN1C(=O)Nc1ccccc1)Nc1cccc(Cl)c1 (centres undefined) | n | n | n | n | n | n
CC(=O)Oc1ccc2c(=O)c(-c3ccccc3)c(C)oc2c1 | n | n | n | n | n | n
CCSc1nnc(Cc2cc(=O)[nH]c(=O)[nH]2)n1-c1cc(C)ccc1C | n | n | 28 | n | n | n
CCN(CC)CCNC(=O)c1c(O)c2c([nH]c1=O)CCCC2 | n | n | n | n | n | n
O=[N+]([O-])c1ccc(Sc2ccccc2Cl)nc1 | n | n | n | n | n | n
CC1(OC(=O)c2cccs2)C(=O)C=C2C=C3CCCN3C=C2C1=O (centres undefined) | n | n | x | -5.3 | n | n
N=C1/C(=C\c2ccc(-c3cccc(C(=O)O)c3)o2)C(=O)N=C2SC=C(c3ccccc3)N12 | n | n | n | n | n | n
Cc1ccc(S(=O)(=O)c2ccc([N+](=O)[O-])cn2)cc1 | n | n | 35 | n | n | n
O=c1c(C(c2ccccc2)c2c(O)sc3ccccc3c2=O)c(O)sc2ccccc12 | n | n | n | -5.2 | n | n
CCCN(CCO)C1CCN(CCc2ccccc2)CC1 | n | n | x | n | n | n
S=C(NCc1ccc(Cl)cc1Cl)NC1CCCCC1 | 645.3 | n | n | n | n | n
N#Cc1ccc(C(=O)NNC(=O)c2cccc(S(=O)(=O)N3CCOCC3)c2)cc1 | n | x | x | x | n | n
COc1cc(/C=C/C(=O)OCC(=O)c2ccc3c(c2)NC(=O)CO3)ccc1OC(F)F | n | x | x | x | n | n
SMILES | Mot1-301 SUMO | CHT PAM | NALP1 inh | CHT inh | NALP3 yeast inh | A1 inh
N#CCCN1CCCN(CCC#N)CCN(CCC#N)CCCN(CCC#N)CC1 | n | n | n | n | n | n
Cc1cc2sc3ccccc3c(=O)c2c(C)c1O | n | n | n | n | n | n
Cc1ccc(S(=O)(=O)NNC(=O)CCC(=O)Nc2ccc(C)c(C)c2)cc1 | 350 | n | n | n | n | n
Cc1ccc(C)c(NC(=O)c2ccccc2C(=O)c2ccccc2)c1 | 715 | n | n | n | n | n
COc1ccc(C2=CC(=O)CC(c3ccc(OC)cc3)C2)cc1 (centres undefined) | 673.2 | n | n | n | n | n
CCCNc1nc(Nc2ccc(C)cc2)nc(N2CCCC2)n1 | n | n | 42 | n | n | n
COCCCN(C(=S)Nc1cc(Cl)cc(Cl)c1)C(C)c1ccncc1 (centres undefined) | n | n | 68.5 | n | n | n
Cc1c(NC(=O)Nc2ccc(F)cc2F)c(=O)n(-c2ccccc2)n1C | n | n | n | n | n | n
Cc1noc(C)c1COc1ccccc1C(=O)NCCOc1ccccc1 | x | x | x | x | n | x
CC1CCc2c(C(=O)Nc3ccccn3)csc2C1 (centres undefined) | n | n | x | n | n | n
C=CC[C@]12CCc3sccc3C1N(c1ccc(C(=O)OCC)cc1)C2=O (some centres undefined) | n | x | x | x | n | n
NC(=NC1CCCCC1)c1ccc([N+](=O)[O-])cc1 | n | n | 44.1 | n | n | n
COc1cc(OC)cc(C(=O)NNC(=O)C2CCCC2)c1 | 331 | n | n | n | n | n
O=C(COC(=O)Cc1ccc(S(=O)(=O)N2CCOCC2)s1)Nc1ccccc1Cl | n | x | x | x | n | n
O=C(N/N=C/c1ccc2c(c1)OCO2)c1cc(-c2ccncc2)nc2ccccc12 | n | n | n | n | n | n
CCn1c(=O)cc(OCC(=O)N2CCN(C(=O)c3ccco3)CC2)c2ccccc21 | 707 | n | n | n | n | n
C/C(=N\Nc1ccc(C(=O)O)cc1)c1ccc(Br)cc1 | n | n | n | n | n | n
O=C(O)c1ccc(CNC(=O)C23CC4CC(CC(C4)C2)C3)cc1 | n | n | n | n | n | n
N#CCC(=O)Nc1ccc(C(=O)OCC(=O)N2CCN(C(=O)c3ccco3)CC2)cc1 | n | x | x | x | n | n
Cc1cccc(-n2ccnc2CN2CCC(CO)(Cc3ccccc3)CC2)c1 | 643 | n | x | n | n | n
Cc1ccc(C(=O)CCc2ccc(N)cc2)cc1 | 318 | n | n | n | n | n
Cc1ccc(Cl)cc1N1CCN(S(=O)(=O)c2ccc3c(c2)CC(=O)N3C)CC1 | n | n | n | n | n | n
COc1ccc(Br)cc1C(=O)Nc1ccc(NC(=O)c2ccco2)cc1 | n | n | n | n | n | n
O=C(NC(=S)Nc1ccc(S(=O)(=O)N2CCCCC2)cc1)c1cccs1 | 333.5 | n | n | n | n | n
Cn1c(O)c(N=NC(=O)CNC(=O)c2ccco2)c2ccccc21 | n | n | x | n | n | n
COCCn1c(Cc2ccccc2)nnc1SCC(=O)Nc1oc(C)c2c(C)n[nH]c(=O)c12 | n | n | x | n | n | n
CCCCNc1nc(-c2ccccc2)nc(-n2ccnc2)n1 | n | n | 44 | n | n | n
COc1ccc(CN2CCc3c([nH]c4ccccc34)C2)cc1Br | n | n | n | n | n | n
